Screening data (PubChem BioAssay)
Only some compounds are listed: those with a hit (about 2.1% of all), similar ones and a draw of the others.
U2OS ROS induce: cancer cell ROS induction. U2OS ROS induction, H2DCF-DA fluorescence. ROS induction (% of piperlongumine), % at 10 µM. actives 2% (n = 46,000). AID 624156; in the data active = ROS induction above about 79%, passing the limit was not always enough; inconclusive = no clear call, values can overlap the other calls
PD-1 reversal: activators reversing PD-1 mediated T-cell inhibition. primary human CD4 T cells, PD-L1 beads, CellTiter-Glo 96 h. activation, % (test concentration not listed). 29,000 tested, under 10 active; call rule not given here
YB-1 expr inh: YB-1 expression inhibition. U2OS, qRT-PCR YB-1 vs CDIP delta delta Cp, 16 h; hits give high values; zero = DMSO, each unit about twofold. delta delta Cp (YB-1 minus CDIP) (no concentration beside the values). actives 0.37% (n = 30,000);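 active = delta delta Cp rounded down to an integer at or above 3, about 3 SD of DMSO wells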;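 note: higher means less YB-1 transcript or more CDIP transcript relative to DMSO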
Numbers stand for hits; . = inactive; ? = inconclusive; / = no result shown.

SMILES | U2OS ROS induce | PD-1 reversal | YB-1 expr inh
C[C@H](CO)N1C[C@H](C)[C@H](CN(C)C(=O)NC2CCCC2)Oc2ncc(-c3cccc(C(F)(F)F)c3)cc2C1=O | 122 | / | .
O=C1N(CCS(=O)(=O)c2ccccc2)Cc2ccccc2[C@@H]2OC(c3ccc(OCCCO)cc3)=N[C@]12Cc1ccccc1 | 387 | / | .
S=c1nc[nH]c2c1nnn2Cc1ccccc1Cl | . | . | .
CNC[C@@H]1Oc2ccc(N)cc2C(=O)N([C@H](C)CO)C[C@H]1C | . | . | .
C[C@@H]1CCCCO[C@@H](CN(C)C(=O)Nc2ccc(C(F)(F)F)cc2)[C@@H](C)CN([C@H](C)CO)C(=O)c2cc(NS(=O)(=O)c3ccc(F)cc3)ccc2O1 | 82 | . | .
O=C(CSc1ccccn1)NCC(=O)c1ccccc1 | . | / | /
NC(=O)[C@H]1[C@@H]2C(=O)O[C@@H](c3ccccc3)[C@@H](c3ccccc3)N2[C@@H](c2ccc(OCCO)cc2)[C@]12C(=O)Nc1ccc(C#CC3=CCCCC3)cc12 | . | / | .
CC(C)NC(=O)Nc1ccc2c(c1)C(=O)N([C@H](C)CO)C[C@@H](C)[C@@H](CN(C)C)O2 | . | . | .
Cc1noc(C)c1S(=O)(=O)N(C)C[C@H]1OCCCC[C@@H](C)Oc2ccc(NS(=O)(=O)c3ccc(Cl)cc3)cc2C(=O)N([C@H](C)CO)C[C@@H]1C | 110 | / | .
CN/C(=C/[N+](=O)[O-])NCCSCc1csc(CN(C)C)n1 | . | . | 3.8
C[C@@H]1CN([C@H](C)CO)C(=O)c2cccc(NS(=O)(=O)c3ccc(Cl)cc3)c2O[C@H]1CN(C)C(=O)Nc1cccc2ccccc12 | . | . | .
CCCN1CC=C2C(C#N)=C(N)C(C#N)(C#N)C3(C(=O)Nc4ccccc43)C2C1 (centres undefined) | . | . | .
C=CCN1C(=O)[C@@]2(O[C@@H](CCO)[C@H]([Si](C)(C)c3ccc(OC)cc3)[C@H]2C)c2cc(NC(C)=O)ccc21 | 105.7 | / | .
Nc1cc(C(F)(F)F)ccc1Sc1nc2ccccc2s1 | . | / | /
C=CCNC(=O)[C@@H]1[C@H]2C(=O)O[C@H](c3ccccc3)[C@H](c3ccccc3)N2[C@H](c2ccc(OCCO)cc2)[C@@]12C(=O)Nc1ccc(C#CCC(C(=O)OC)C(=O)OC)cc12 | ? | / | .
CCOC(=O)c1c(NC(=O)CN2C(=O)c3cccc4cccc(c34)C2=O)sc2c1CCC2 | . | . | /
O=C(Cn1cnc2ccccc2c1=O)Nc1ccccc1Br | . | . | /
O=C(Nc1cc2c(ccc3ccccc32)oc1=O)c1ccccc1 | . | . | 3.29
C[C@H](CO)N1C[C@H](C)[C@H](CN(C)C(=O)NC2CCCCC2)Oc2ncc(/C=C/c3ccccc3)cc2C1=O | 109 | / | .
COC(=O)c1csc(S(=O)(=O)N=S(C)(=O)c2cccs2)c1OC (centres undefined) | . | / | /
CCCc1c(-c2ccccc2)nc2sc3c(c2c1N)CCCCC3 | 168.6 | / | /
C=CCN1C(=O)[C@]2(O[C@H](CCO)[C@@H]([Si](C)(C)c3ccc(OC)cc3)[C@@H]2C)c2cc(N3CCC3=O)ccc21 | . | / | .
C[C@@H]1CCCCO[C@@H](CN(C)S(=O)(=O)c2cccs2)[C@@H](C)CN([C@H](C)CO)C(=O)c2cc(NS(=O)(=O)c3ccc(F)cc3)ccc2O1 | 102 | . | .
COc1ccc(-c2cc(OC(=O)c3ccccc3)cc3sc(=O)oc23)cc1 | . | / | /
COc1ccc(N=c2cc(-c3ccc(OC)cc3)oc3ccc(O)cc23)cc1 | 193 | / | /
SMILES | U2OS ROS induce | PD-1 reversal | YB-1 expr inh
C[C@@H]1CN([C@H](C)CO)C(=O)Cc2cc(NS(=O)(=O)c3cn(C)cn3)ccc2O[C@H]1CN(C)C(=O)Nc1cccc2ccccc12 | . | / | .
Cc1nc2c(C(=O)NCc3ccc4c(c3)OCO4)cnn2c(C)c1Cc1c(F)cccc1Cl | . | / | /
COc1ccccc1N1CCN(S(=O)(=O)c2ccc3[nH]cc(C(=O)O)c(=O)c3c2)CC1 | . | / | /
CCSc1nc(O)c(C(C)CC)c(=O)[nH]1 (centres undefined) | . | . | .
C=CCNC(=O)[C@H]1[C@@H]2C(=O)O[C@@H](c3ccccc3)[C@@H](c3ccccc3)N2[C@@H](c2ccc(OCCO)cc2)[C@]12C(=O)Nc1ccc(C#CCC(C(=O)OC)C(=O)OC)cc12 | 156.6 | / | .
C=CCNC(=O)[C@@H]1[C@H]2C(=O)O[C@H](c3ccccc3)[C@H](c3ccccc3)N2[C@H](c2ccccc2OCCO)[C@@]12C(=O)Nc1ccc(C#CCNC(N)=O)cc12 | . | / | .
COC(=O)C(CC#Cc1ccc2c(c1)[C@]1(C(=O)N2)[C@H](c2ccc(OCCO)cc2)N2[C@H](c3ccccc3)[C@H](c3ccccc3)OC(=O)[C@H]2[C@@H]1C(=O)N1CCc2cc(OC)c(OC)cc2C1)C(=O)OC | 131.8 | / | .
C[C@@H]1CN([C@@H](C)CO)C(=O)Cc2cc(NC(=O)CCN3CCOCC3)ccc2O[C@@H]1CN(C)C(=O)NC1CCCCC1 | . | . | .
O=C(NO)c1cccc(C(=O)N/N=C/c2ccc(-n3ccnc3)cc2)c1 | . | / | .
CC(C)NC(=O)N(C)C[C@@H]1Oc2ncc(-c3cccc(C(F)(F)F)c3)cc2C(=O)N([C@H](C)CO)C[C@@H]1C | . | / | .
Cc1nc(SC(C(=O)O)c2ccccc2)cc(-c2ccccc2)n1 (centres undefined) | . | . | /
COC(=O)C(CC#Cc1ccc2c(c1)[C@]1(C(=O)N2)[C@H](C(=O)NC[C@H](O)c2ccccc2)[C@H]2C(=O)O[C@H](c3ccccc3)[C@H](c3ccccc3)N2[C@@H]1c1ccc(OCCO)cc1)C(=O)OC | . | / | .
CC12CCC(c3nnc(SCC(=O)Nc4cccc(C(F)(F)F)c4)nc31)C2(C)C (centres undefined) | . | / | /
CC(Oc1cccc(Br)c1)C(=O)NCc1ccco1 (centres undefined) | . | . | /
CN(C)c1cc(N=C2CCCN2c2ccccc2)c2ccccc2n1 | . | / | /
COC(=O)C(CC#Cc1ccc2c(c1)[C@]1(C(=O)N2)[C@H](c2ccccc2OCCO)N2[C@H](c3ccccc3)[C@H](c3ccccc3)OC(=O)[C@H]2[C@@H]1C(=O)NC[C@H](O)c1ccccc1)C(=O)OC | 204.9 | / | .
COc1ccc([Si](C)(C)[C@@H]2[C@@H](CCO)O[C@]3(C(=O)N(Cc4ccccc4)c4ccc(NC(C)=O)cc43)[C@H]2C)cc1 | . | / | .
CC(C)(C)C1CC=C2[C@H](C1)[C@@H](c1ccsc1)C(C#N)=C(N)C2(C#N)C#N (some centres undefined) | . | . | .
C=CCNC(=O)[C@@H]1[C@H]2C(=O)O[C@H](c3ccccc3)[C@H](c3ccccc3)N2[C@H](c2ccccc2OCCO)[C@@]12C(=O)Nc1ccc(C#CCC(C(=O)OC)C(=O)OC)cc12 | 191.7 | / | .
COc1ccc(CN(C)C[C@@H]2Oc3ccc(NC(=O)NC(C)C)cc3C(=O)N([C@H](C)CO)C[C@@H]2C)cc1 | . | . | .
C[C@@H]1CCCCO[C@H](CN(C)S(=O)(=O)c2ccc(F)cc2)[C@@H](C)CN([C@H](C)CO)C(=O)c2cc(NS(=O)(=O)c3cccs3)ccc2O1 | . | . | .
C=CC(C)(O)CC/C=C(\C)C(=O)OC1C2OC2(C)C2C(OC3OC(COC4OC(CO)C(O)C(O)C4O)C(O)C(O)C3O)OC=CC12O (centres undefined) | . | / | .
